Experimental data published in PubChem BioAssay (Tox21).
Values joined by “and” are separate entries in the source; they are usually repeats but may differ in a detail not shown here. Identical values can stand only once. Some compounds were tested as several samples or in several runs, with calls that do not always agree. Active and inactive are the calls of the source. Unless noted, calls come from the whole dose curve; as a rule, active = well fitted curve in the direction sought with a large enough effect in the repeat runs; inconclusive = weak or mixed curves; inactive = no such curve, though single readings can be large; an effect the other way counts as inactive or inconclusive.

Legend:
[1] = qHTS assay to identify small molecule antagonists of the glucocorticoid receptor (GR) signaling pathway - cell viability counter screen (AID 720693); note: nearly all actives have a fitted effect of over 55% in size; note: potency is the fitted concentration of half-maximal effect
[2] = qHTS assay for identifying genotoxic compounds that show differential cytotoxicity against isogenic chicken DT40 cell lines with known DNA damage response pathways - wild type cell line (AID 743012); note: nearly all actives have a fitted effect of over 60% in size; note: potency is the fitted concentration of half-maximal effect
Summary of the method: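 Luminescent ATP viability signal (CellTiter-Glo, 30 min RT) recorded after wild type DT40 cells were incubated with compounds for 40 h at 37 C/5% CO2.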

[3] = qHTS assay for identifying genotoxic compounds that show differential cytotoxicity against isogenic chicken DT40 cell lines with known DNA damage response pathways - Rev3 mutant cell line (AID 743014); note: nearly all actives have a fitted effect of over 55% in size; note: potency is the fitted concentration of half-maximal effect
[4] = qHTS assay for identifying genotoxic compounds that show differential cytotoxicity against isogenic chicken DT40 cell lines with known DNA damage response pathways - Rad54/Ku70 mutant cell line (AID 743015); note: nearly all actives have a fitted effect of over 60% in size; note: potency is the fitted concentration of half-maximal effect
[5] = qHTS assay to identify small molecule antagonists of the androgen receptor (AR) signaling pathway - cell viability counter screen (AID 743033; note: nearly all actives have a fitted effect of over 45% in size; note: potency is the fitted concentration of half-maximal effect)
[6] = qHTS assay to identify small molecule antagonists of the androgen receptor (AR) signaling pathway using the MDA cell line - cell viability counter screen (AID 743041; note: nearly all actives have a fitted effect of over 45% in size; note: potency is the fitted concentration of half-maximal effect)
Summary of the method: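 Cytotoxicity counter screen: MDA-kb2 AR-luc cells, compound + R1881, 16 h, 37C, 0% CO2; CellTiter-Fluor added at 15.5 h, fluorescence read after 30 min.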

[7] = qHTS assay to identify small molecule antagonists of the thyroid receptor (TR) signaling pathway - cell viability counter screen (AID 743064); note: nearly all actives have a fitted effect of over 50% in size; note: potency is the fitted concentration of half-maximal effect
Summary of the method: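 GH3.TRE-Luc cells, 4 h pre-plating; cpd + T3 1 nM final; 37 °C 23.5 h; CellTiter-Fluor 30 min; fluorescence read.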

[8] = qHTS assay to identify small molecule antagonists of the thyroid receptor (TR) signaling pathway (AID 743065); note: nearly all actives have a fitted effect of over 55% in size; note: potency is the fitted concentration of half-maximal effect
Summary of the method: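 GH3.TRE-Luc rat pituitary cells (two TREs driving luciferase) were dosed with compound, then stimulated with 1 nM T3 (final) for 23.5 h at 37 C. ONE-Glo luminescence was the read-out, with CellTiter-Fluor fluorescence as the cytotoxicity counter-screen.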

[9] = test system: thyroid hormone receptor (rat, GH3 cells); experiment: qHTS assay to identify small molecule agonists of the thyroid receptor (TR) signaling pathway (AID 743066; calls by dose curve)
[10] = qHTS assay to identify small molecule antagonists of the estrogen receptor alpha (ER-alpha) signaling pathway - cell viability counter screen (AID 743074; calls by dose curve;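 note: HEK293 cells carrying ER-alpha-UAS-bla reporter stimulated with 17beta-estradiol; nearly all actives have a fitted effect of over 45% in size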; note: potency is the fitted concentration of half-maximal effect)
[11] = qHTS assay to identify small molecule antagonists of the estrogen receptor alpha (ER-alpha) signaling pathway using the BG1 cell line - cell viability counter screen (AID 743081);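 note: compound given together with 17beta-estradiol as the ER stimulus; nearly all actives have a fitted effect of over 45% in size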; note: potency is the fitted concentration of half-maximal effect
Aromatase (Homo sapiens) = Aromatase (Homo sapiens) (UniProt P11511); experiment: qHTS assay to identify aromatase inhibitors (AID 743083); note: nearly all actives have a fitted effect of over 55% in size; note: potency is the fitted concentration of half-maximal effect
Aromatase (Homo sapiens), sequence (P11511 whole entry, looked up): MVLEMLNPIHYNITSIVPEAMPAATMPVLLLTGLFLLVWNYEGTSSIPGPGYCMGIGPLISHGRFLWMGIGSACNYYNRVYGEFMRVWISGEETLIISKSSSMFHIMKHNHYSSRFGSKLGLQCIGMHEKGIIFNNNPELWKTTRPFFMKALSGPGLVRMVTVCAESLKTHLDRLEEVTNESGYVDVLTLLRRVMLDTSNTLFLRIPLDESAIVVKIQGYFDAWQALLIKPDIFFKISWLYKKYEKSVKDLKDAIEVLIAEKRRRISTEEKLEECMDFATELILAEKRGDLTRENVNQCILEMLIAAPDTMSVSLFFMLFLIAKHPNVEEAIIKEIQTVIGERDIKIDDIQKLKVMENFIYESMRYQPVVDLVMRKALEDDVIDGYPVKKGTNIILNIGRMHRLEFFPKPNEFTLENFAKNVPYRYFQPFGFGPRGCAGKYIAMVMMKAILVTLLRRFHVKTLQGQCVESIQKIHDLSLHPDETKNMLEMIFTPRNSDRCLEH

[12] = target: Androgen receptor (Homo sapiens) (UniProt P10275); experiment: qHTS assay to identify small molecule agonists of the androgen receptor (AR) signaling pathway using the MDA cell line (AID 743040; note: nearly all actives have a fitted effect of over 20% in size; note: potency is the fitted concentration of half-maximal effect)
Androgen receptor (Homo sapiens), sequence (P10275 whole entry, looked up): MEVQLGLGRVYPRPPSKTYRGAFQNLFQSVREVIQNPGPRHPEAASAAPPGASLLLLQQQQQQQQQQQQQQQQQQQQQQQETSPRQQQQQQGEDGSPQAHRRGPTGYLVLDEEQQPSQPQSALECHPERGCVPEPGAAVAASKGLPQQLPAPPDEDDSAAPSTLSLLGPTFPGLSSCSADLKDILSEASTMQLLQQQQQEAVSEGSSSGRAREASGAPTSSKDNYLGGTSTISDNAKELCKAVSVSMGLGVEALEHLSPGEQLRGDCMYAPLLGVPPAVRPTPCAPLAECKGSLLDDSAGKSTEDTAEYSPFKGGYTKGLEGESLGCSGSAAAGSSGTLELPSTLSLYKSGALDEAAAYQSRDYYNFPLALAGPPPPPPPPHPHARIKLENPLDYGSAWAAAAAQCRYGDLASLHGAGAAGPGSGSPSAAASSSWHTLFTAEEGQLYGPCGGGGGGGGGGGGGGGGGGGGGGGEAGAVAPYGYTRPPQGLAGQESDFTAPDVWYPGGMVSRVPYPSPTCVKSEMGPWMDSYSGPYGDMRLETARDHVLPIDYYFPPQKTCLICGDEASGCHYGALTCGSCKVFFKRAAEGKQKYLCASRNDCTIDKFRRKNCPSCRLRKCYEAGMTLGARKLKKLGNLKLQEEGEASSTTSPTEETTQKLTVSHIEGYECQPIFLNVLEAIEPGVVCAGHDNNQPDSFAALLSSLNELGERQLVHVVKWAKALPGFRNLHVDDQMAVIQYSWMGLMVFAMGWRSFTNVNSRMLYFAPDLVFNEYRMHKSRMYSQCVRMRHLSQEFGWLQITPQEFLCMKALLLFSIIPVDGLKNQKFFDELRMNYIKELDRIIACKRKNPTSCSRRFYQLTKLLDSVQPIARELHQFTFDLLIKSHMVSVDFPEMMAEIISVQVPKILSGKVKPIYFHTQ
Summary of the method: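 Luciferase read-out, ONE-Glo, 30 min RT. Cells: MDA-kb2 AR-luc, MMTV promoter with AR and GR response elements. Compound exposure 16 h, 37C, 0% CO2, after 5 h pre-incubation. qHTS agonist mode.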

[13] = target: Estrogen receptor (Homo sapiens) (UniProt P03372); experiment: qHTS assay to identify small molecule antagonists of the estrogen receptor alpha (ER-alpha) signaling pathway (AID 743069; active = well fitted curve in the direction sought with a large enough effect in the signal ratio in the repeat runs, not every such curve was filed as active; inconclusive = weak or mixed curves, or effect the other way; inactive = no such curve, though single readings can be large or run the other way; the % refers to the signal ratio; note: potency is the fitted concentration of half-maximal effect)
Estrogen receptor (Homo sapiens), sequence (P03372 whole entry, looked up): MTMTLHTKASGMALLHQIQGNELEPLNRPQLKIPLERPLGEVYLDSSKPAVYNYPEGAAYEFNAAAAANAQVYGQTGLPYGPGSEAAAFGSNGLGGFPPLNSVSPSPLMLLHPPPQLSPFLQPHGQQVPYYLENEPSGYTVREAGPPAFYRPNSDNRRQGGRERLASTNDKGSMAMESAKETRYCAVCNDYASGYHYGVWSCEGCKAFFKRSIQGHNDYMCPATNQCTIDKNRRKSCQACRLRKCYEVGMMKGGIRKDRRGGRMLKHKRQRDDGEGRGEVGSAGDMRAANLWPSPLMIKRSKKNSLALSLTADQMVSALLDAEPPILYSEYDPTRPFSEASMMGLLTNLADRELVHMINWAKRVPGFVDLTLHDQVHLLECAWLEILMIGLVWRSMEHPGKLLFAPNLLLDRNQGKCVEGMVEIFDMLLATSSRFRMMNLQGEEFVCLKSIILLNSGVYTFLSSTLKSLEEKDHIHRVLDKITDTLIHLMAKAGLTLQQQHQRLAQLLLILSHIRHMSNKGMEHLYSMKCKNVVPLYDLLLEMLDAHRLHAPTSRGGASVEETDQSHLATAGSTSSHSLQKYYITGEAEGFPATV
Summary of the method: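 Beta-lactamase FRET fluorescence is read after 2 hr at room temperature with LiveBLAzer B/G substrate. Before that, ER-alpha-bla HEK293 cells sit 4 hr after plating, then receive compound plus 17beta-estradiol and incubate 18 hr at 37C.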

[14] = target: Estrogen receptor (Homo sapiens) (UniProt P03372); experiment: qHTS assay to identify small molecule agonists of the estrogen receptor alpha (ER-alpha) signaling pathway using the BG1 cell line (AID 743079); note: nearly all actives have a fitted effect of over 20% in size; note: potency is the fitted concentration of half-maximal effect
[15] = qHTS assay to identify small molecule antagonists of the estrogen receptor alpha (ER-alpha) signaling pathway using the BG1 cell line (AID 743080; calls by dose curve;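 note: BG1 cells stimulated with 17beta-estradiol alongside compound; nearly all actives have a fitted effect of over 25% in size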; note: potency is the fitted concentration of half-maximal effect)
Summary of the method: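 BG1-Luc-4E2 cells (endogenous full-length ER-alpha, 4xERE luciferase) hormone-starved 5 days in charcoal-stripped FBS, plated 4,000/well for 24 h, then compound plus 17beta-estradiol for 21.5 h at 37 C; ONE-Glo luminescence read.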

[16] = target: Estrogen receptor (Homo sapiens) (UniProt P03372); experiment: qHTS assay to identify small molecule agonists of the estrogen receptor alpha (ER-alpha) signaling pathway (AID 743075; calls by dose curve;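 note: HEK293 GripTite cells with ER-alpha and UAS-driven beta-lactamase reporter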; note: potency is the fitted concentration of half-maximal effect)
[17] = target: Androgen receptor (Homo sapiens) (UniProt P10275); experiment: qHTS assay to identify small molecule antagonists of the androgen receptor (AR) signaling pathway (AID 743035; active = well fitted inhibition curve with a large enough effect in the signal ratio in the repeat runs, not every such curve was filed as active; inconclusive = weak or mixed curves, or effect the other way; inactive = no such curve, though single readings can be large or run the other way; the % refers to the signal ratio; note: potency is the fitted concentration of half-maximal effect)
Summary of the method: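 Quantitative HTS of the Tox21 10K library used HEK293 AR-UAS-bla cells stimulated with R1881 alongside compound for 16 h at 37C, followed by beta-lactamase FRET detection (LiveBLAzer B/G, 2 h, RT).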

[18] = target: Androgen receptor (Homo sapiens) (UniProt P10275); experiment: qHTS assay to identify small molecule agonists of the androgen receptor (AR) signaling pathway (AID 743036; active = well fitted activation curve with a large enough effect in the signal ratio in the repeat runs, with a control signal flat, not every such curve was filed as active; inconclusive = weak or mixed curves, or effect the other way; inactive = no such curve, though single readings can be large or run the other way; the % refers to the signal ratio; note: potency is the fitted concentration of half-maximal effect)
Summary of the method: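 AR-bla HEK293 cells, 2,000/well; 4 h preincubation 37C/5% CO2; compound (DMSO) 16 h at 37C; LiveBLAzer B/G FRET substrate 2 h RT; fluorescence intensity read-out.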

[19] = target: Androgen receptor (Homo sapiens) (UniProt P10275); experiment: qHTS assay to identify small molecule antagonists of the androgen receptor (AR) signaling pathway using the MDA cell line (AID 743042; note: nearly all actives have a fitted effect of over 55% in size; note: potency is the fitted concentration of half-maximal effect)
Summary of the method: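 MDA-kb2 breast carcinoma cells carrying MMTV-luciferase (AR/GR responsive) were co-treated with compounds and the agonist R1881 for 16 h at 37C. Inhibition read as ONE-Glo luminescence; CellTiter-Fluor fluorescence measured in parallel for cytotoxicity.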

Measured: Potency
% is set by controls: 0 for no effect and ±100 for the full control effect.

CN(C)[C@@H]1C(=O)C(C(N)=O)=C(O)[C@@]2(O)C(=O)C3=C(O)c4c(O)ccc(Cl)c4[C@@](C)(O)[C@H]3C[C@@H]12
inactive: [1] | [2] | [5] | [6] | [7] | [8] | [9] | [10] | [11] | Aromatase (Homo sapiens)
inactive and 55.6 µM (active): [3]
inactive and 62.4 µM (active): [4]

CC1(C)CN=C(NN=C(/C=C/c2ccc(C(F)(F)F)cc2)/C=C/c2ccc(C(F)(F)F)cc2)NC1
active: [1] 24.5 µM | [2] 4.33 µM | [3] 3.86 µM | [4] 4.33 µM | [5] 21.9 µM | [7] 12.2 µM | [8] 12.2 µM | [13] 49 µM [cytotoxic] | [10] 43.6 µM | [14] 3.06 µM | [11] 61.1 µM | Aromatase (Homo sapiens) 8.63 µM
inactive: [12] | [9]

CCCCCCCCCCCCCC[P+](CCCCCC)(CCCCCC)CCCCCC (tested in a mixture with another compound)
active: [1] 2.75 µM | [2] 3.44 µM | [3] 3.86 µM | [4] 3.06 µM | [5] 1.95 µM | [6] 4.33 µM | [7] 2.43 µM | [8] 1.54 µM | [13] 0.246 µM [inconclusive] | [10] 7.76 µM | [15] 2.73 µM | [11] 9.69 µM | Aromatase (Homo sapiens) 3.06 µM

Cn1cc(C2=C(c3cn(C4CCN(Cc5ccccn5)CC4)c4ccccc34)C(=O)NC2=O)c2ccccc21
inactive: [1] | [2] | [3] | [4] | [5] | [6] | [7] | [8] | [9] | [10]

CN(C)CCc1c[nH]c2cccc(O)c12
active: [2] 30.3 µM | [3] 60.5 µM | [4] 42.8 µM
inactive: [1] | [5] | [6] | [7] | [9] | [10]

CC1(C)C(/C=C(\Cl)C(F)(F)F)C1C(=O)OC(C#N)c1cccc(Oc2ccccc2)c1 (stereo unspecified)
inactive: [1] | [2] | [3] | [4] | [5] | [6] | [7] | [8] | [9] | [10] | [11] | Aromatase (Homo sapiens)

Clc1ccc(C(Cl)(Cl)Cl)c(Cl)c1
inactive: [1] | [2] | [3] | [4] | [5] | [6] | [7] | [8] | [9] | [10] | [11]

ClC1=C(Cl)C2(Cl)C3C(Cl)C=CC3C1(Cl)C2(Cl)Cl (stereo unspecified)
active: [3] 30.6 µM | [4] 68.6 µM | [7] 30.8 µM and 54.5 µM | [8] 43.5 µM and 54.5 µM | Aromatase (Homo sapiens) 68.6 µM
inactive and 48.6 µM (active): [2]
inactive: [1] | [5] | [6] | [9] | [16] | [14] | [15] | [11]

S=C(SSC(=S)N1CCCCC1)N1CCCCC1
active: [2] 0.531 µM | [3] 0.531 µM | [4] 0.596 µM | [5] 6.01 µM | [6] 1.06 µM | [7] 0.211 µM | [8] 0.237 µM | Aromatase (Homo sapiens) 1.06 µM
inactive: [1] | [10]

CCCCCCCCCCCCCCCC[n+]1ccccc1
inactive: [16]
active: [1] 25.7 µM and 30.9 µM and 34.2 µM | [2] 427 nM [middle of 4 runs] | [3] 380 nM [middle of 4 runs] | [4] 386 nM [middle of 4 runs] | [5] 19.2 µM [middle of 4 runs] | [6] 27.3 µM [middle of 4 runs] | [7] 16.8 µM [middle of 4 runs] | [10] 22.9 µM and 24.5 µM and 43 µM | [15] 21.1 µM and 18 µM and 15.4 µM | Aromatase (Homo sapiens) 7.7 µM [middle of 4 runs]

COc1ccc(/C(=C/C(=O)N2CCOCC2)c2ccc(Cl)cc2)cc1OC
inactive: [1] | [5] | [17] | [18] | [12] | [6] | [7] | [8] | [9] | [10] | [11] | Aromatase (Homo sapiens)
active: [2] 24.3 µM | [3] 30.6 µM | [4] 30.6 µM | [19] 30.6 µM

CCCCCCCCCCCCCCCCCCn1cc[n+](C)c1
active: [1] 24.4 µM | [2] 1.21 µM | [3] 0.963 µM | [4] 2.16 µM | [5] 13.7 µM | [17] 3.87 µM | [19] 7.65 µM | [7] 12.1 µM | [8] 5.42 µM | [10] 38.7 µM | [11] 30.5 µM | Aromatase (Homo sapiens) 3.83 µM
inactive: [12] | [16]

Cc1cc(C)cc(OP(=O)(Oc2cc(C)cc(C)c2)Oc2cc(C)cc(C)c2)c1
inactive: [1] | [2] | [3] | [5] | [7] | [9] | [13] | [10] | [16] | [14] | [15] | [11] | Aromatase (Homo sapiens)

ClC1=C(Cl)C2(Cl)C3C(Cl)C(Cl)CC3C1(Cl)C2(Cl)Cl (stereo unspecified)
inactive and 21.7 µM (active): [2]
inactive: [1] | [18] | [12] | [6] | [19] | [9] | [11]
active: [3] 30.6 µM | [5] 49 µM | [17] 48.8 µM and 43.6 µM | [7] 21.6 µM and 24.3 µM | [8] 24.3 µM | [16] 54.8 µM [inconclusive] | Aromatase (Homo sapiens) 68.4 µM

C=CCC1=C(C)C(OC(=O)C2C(C=C(C)C)C2(C)C)CC1=O (stereo unspecified)
active: [1] 46.3 µM | [2] 10.3 µM | [3] 16.8 µM | [4] 18.7 µM | [7] 49.3 µM | [8] 25.8 µM | [10] 46.3 µM | [15] 36.4 µM | Aromatase (Homo sapiens) 47.2 µM
inactive: [9] | [16]

CCCCCCCCCCCCCCCC[N+](C)(C)C
active: [1] 23.9 µM and 26.6 µM and 34.7 µM | [2] 473 nM and 934 nM and 969 nM | [3] 596 nM and 417 nM and 770 nM | [4] 841 nM and 1.05 µM and 969 nM | [5] 21.1 µM and 27.5 µM | [6] 61.1 µM | [7] 9.44 µM and 20.9 µM and 13.7 µM | [10] 21.3 µM and 4.72 µM and 49 µM | Aromatase (Homo sapiens) 16.8 µM and 11.8 µM and 30.6 µM
inactive: [11]

CN(C)c1ccc(N=Nc2ccccc2)cc1
active: [11] 61.2 µM
inactive: [1] | [2] | [3] | [6] | [7] | [9] | [10]

CC(C)CC(C)(c1ccc(O)cc1)c1ccc(O)cc1
active: [1] 49 µM | [3] 27.4 µM and 38.6 µM | [4] 54.6 µM | [5] 55.1 µM | [7] 54.6 µM and 54.5 µM | [8] 27.4 µM and 38.6 µM | [10] 55.1 µM | Aromatase (Homo sapiens) 48.7 µM
inactive: [2] | [9] | [11]

CCCN(CCC)c1c([N+](=O)[O-])cc(S(N)(=O)=O)cc1[N+](=O)[O-]
inactive: [9] | [16]
active: [1] 58.6 µM | [2] 2.06 µM | [3] 16.9 µM | [5] 20.8 µM | [6] 51.8 µM | [7] 48.7 µM | [8] 30.6 µM | [10] 26.2 µM | Aromatase (Homo sapiens) 33.1 µM

CCOC(=O)C1(c2ccccc2)CCN(CCC(C#N)(c2ccccc2)c2ccccc2)CC1
active: [2] 2.98 µM and 5.31 µM | [3] 3.76 µM and 10.6 µM | [4] 5.31 µM and 9.44 µM | [17] 10.7 µM and 13.4 µM | [19] 26.6 µM and 53.1 µM | [8] 9.44 µM and 15 µM | [16] 53.5 µM [inconclusive]
inactive: [1] | [12] | [9] | [15] | [11] | Aromatase (Homo sapiens)

C[C@]12Cc3nonc3C[C@@H]1CC[C@@H]1[C@@H]2CC[C@@]2(C)[C@H]1CC[C@]2(C)O
active: [2] 11.9 µM | [3] 13.3 µM | [4] 18.8 µM | [18] 0.0038 µM | [12] 0.0019 µM | [19] 29.8 µM | [7] 29.8 µM | [8] 13.3 µM | [15] 29.8 µM
inactive: [1] | [6] | [10] | [11]
